In the library only some 4.3% were active in any assay of this set; here they are far more common.
GLP1R inv ag = GLP-1 receptor (human) inverse agonism; P43220; HEK293 GLP-1R CRE-luciferase, luminescence, 24 h; GLP-1R form is constitutively active; Potency, µM (highest dose often 38.3 µM), without a hit: at the top dose activity change, negative = inhibition, actives largely listed as inhibitors; 1.6% of 410,000 active; also: potency is read from the fitted curve at half-maximal effect; % is scaled to controls: 0 for no effect and ±100 for the full control effect; nearly all actives have a fitted effect of over 55% in size
Target sequence (P43220 whole entry, looked up): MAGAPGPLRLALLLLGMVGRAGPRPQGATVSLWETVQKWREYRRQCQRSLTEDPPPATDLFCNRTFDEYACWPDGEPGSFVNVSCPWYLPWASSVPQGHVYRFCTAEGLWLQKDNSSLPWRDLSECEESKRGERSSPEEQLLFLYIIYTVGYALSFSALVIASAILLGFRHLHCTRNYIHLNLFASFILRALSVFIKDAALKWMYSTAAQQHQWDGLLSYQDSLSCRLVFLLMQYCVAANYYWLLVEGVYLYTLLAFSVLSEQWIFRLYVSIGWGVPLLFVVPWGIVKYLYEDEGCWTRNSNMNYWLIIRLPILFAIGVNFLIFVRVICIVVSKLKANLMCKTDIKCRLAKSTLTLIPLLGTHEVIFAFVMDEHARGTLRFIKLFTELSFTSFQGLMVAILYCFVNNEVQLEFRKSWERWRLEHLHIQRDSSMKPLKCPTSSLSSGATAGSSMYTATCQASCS
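Inverse agonists were sought by their lowering of basal cAMP reporter luciferase output in HEK293 cells stably carrying constitutively active human GLP-1R, after 24 h compound treatment.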
DRD3 agonist = agonists of human D3 dopamine receptor; P35462; D3R DiscoveRx beta-arrestin cells, luminescence, 90 min; max activation, %; 0.58% of 410,000 active; in the data active = max activation above about 30%; also: 0% is about no effect
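Agonist-mode cell screen: cells plated at 1500/well and incubated overnight at 37 °C, then exposed to library compounds for 90 min at 37 °C. Detection reagent was added for 30–60 min at room temperature, and luminescence was read.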
GLP1R ag = GLP-1 receptor (human) agonism; P43220; 0.007% of 380,000 active; AID 624172; Potency, µM (titrated, usually from 45.6 µM), inactives show at the top dose activation, usual class: activators; HEK293 GLP-1R CRE-luciferase, luminescence, 4-6 h; cells express a hypersensitive GLP-1R form; also: potency is read from the fitted curve at half-maximal effect; % of control where 0% means no effect
D3 antag = D3 dopamine receptor (human) antagonism. D3R cells, DiscoveRx beta-arrestin luminescence, antagonist mode; stronger effect = lower value. max response, negative = inhibition, %. 2.5% of 360,000 active. P35462; in the data active = max response below about -50%; inconclusive = no clear call, values can overlap the other calls; also: % is scaled to controls: 0 for no effect and ±100 for the full control effect
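Cells plated overnight at 1500 cells/well, then exposed to library compounds with dopamine controls for 90 minutes at 37 degrees C. DiscoveRx reagent added for 30–60 minutes at room temperature; luminescence read, quantitative HTS format.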
* = called active by the depositor; ? = inconclusive; nt = no result given. Unless noted, calls follow the shape of the dose curve; as a rule, active = well fitted curve in the direction sought with a large enough effect; inconclusive = small, poorly fitted or top-dose-only effect, or another doubt; inactive = no such curve, though single readings can be large; an effect the other way counts as inactive or inconclusive.

SMILES	GLP1R inv ag	DRD3 agonist	GLP1R ag	D3 antag
Cc1ccccc1Cn1c(C)c(C(=O)NCc2cccc(Cl)c2)sc1=O	?	-3.7	5.9%	-53.4*
O=C(/C=C/c1cccc(Cl)c1)c1ccc([N+](=O)[O-])o1	?	-10.0	-15.8%	-83.7*
COc1cc2nc(NCCc3ccccc3)n3nc(-c4cccnc4)nc3c2cc1OC	12.0%	-19.8	nt	nt
CCOC(=O)C1CCCN(CCC(=O)Nc2ccc(C)cc2)C1 (configuration not stated)	-10.1%	-6.6	-5.9%	-70.7*
CCCCN1CC(c2nc3ccccc3n2CCCCOc2cc(C)cc(C)c2)CC1=O (configuration not stated)	10µM*	-15.0	nt	nt
Cc1cccc(C)c1NC(=O)C(c1ccccc1)N1CCC(Cc2ccccc2)CC1 (configuration not stated)	-19.5%	2.4	6.0%	2.9
N#Cc1cn(CC(=O)N2CCCc3ccccc32)c2ccccc12	?	0.1	-7.7%	-9.2
Cc1ccc(NC(=O)CSc2nn(-c3ccccc3)c(=S)s2)cc1S(=O)(=O)N(C)C	?	6.1	-29.8%	-62.8*
CC(=O)N1CCC(O)(c2cccc(C(F)(F)F)c2)CC1	-1.2%	-7.5	1.6%	5.4
Cc1ccc(-c2csc(C(C)(O)c3ccc(F)c(F)c3)n2)cc1C (configuration not stated)	?	-9.0	4.4%	-69.3*
COc1ccc(C(=O)NC2CC3CCCC(C2)N3Cc2ccccc2)cc1 (configuration not stated)	2.7%	-21.3	2.9%	-108.4*
Cc1cc(C)cc(-n2c(C)cc(C(=O)C(=O)Nc3nnc(C)s3)c2C)c1	-8.4%	-5.4	nt	nt
CCN1CCN(C(=O)N[C@H](C(=O)N[C@@H]2C(=O)N3[C@@H](C(=O)O)C(C)(C)S[C@@H]23)c2ccccc2)C(=O)C1=O	nt	nt	-5.3%	nt
COc1ccc(NC(=O)CSc2nnnn2-c2ccccc2F)cc1	-7.4%	-2.8	-5.4%	-8.0
COc1cccc(/C=C2\SC(=O)N(CCC(=O)NNC(=O)c3ccccc3Cl)C2=O)c1	6.7%	57.0*	0.9%	15.6
CCC(CO)Oc1cc(NC(=O)c2cccc([N+](=O)[O-])c2)c2ncn(C(C)C)c2c1 (configuration not stated)	63.9%	0.1	18.3%	-20.9
CCOC(=O)c1sc(NC(=O)/C=C/c2cnn(C)c2C)c(C(=O)OC(C)C)c1C	20.3%	34.5*	23.8%	8.9
COc1ccc(C(=O)C2CCCN(Cc3cc(Cl)ccc3O)C2)c(OC)c1 (configuration not stated)	?	-19.7	12.3%	-54.4*
COc1ccc(C(C[N+](=O)[O-])C2(c3ccc(OC)c(OC)c3)C(=O)c3ccccc3C2=O)cc1 (configuration not stated)	12.3%	-18.7	-34.4%	-82.2*
C(=N\N1CCN(C2c3ccccc3-c3ccccc32)CC1)/c1cccnc1	11.2µM*	0.1	4.1%	30.0
O=C(Nc1ccn(CCCNCc2cccc3ccccc23)c(=O)n1)OCc1ccccc1	?	-13.7	2.5%	-50.6*
COc1ccc(C(CNS(=O)(=O)c2ccc(NC(C)=O)c(OC)c2)N2CCCCC2)cc1 (configuration not stated)	4.9%	-7.8	4.8%	8.9
Cc1ccc2ccc(S(=O)(=O)n3nc(C)cc3C)cc2c1	-30.3%	-9.9	1.9%	-59.7*
CCOc1ccc(C(=O)Nc2nnc(SCC(=O)NCC3CCCO3)s2)cc1 (configuration not stated)	2µM*	2.0	-5.0%	-14.0
Cc1nc2ccccc2c2oc(C(=O)Nc3ccc(C(C)C)cc3)cc12	7.94µM*	1.3	-1.8%	51.0
SMILES	GLP1R inv ag	DRD3 agonist	GLP1R ag	D3 antag
O=C(CN1C(=O)NC2(CCOc3ccccc32)C1=O)Nc1cccc(Cl)c1 (configuration not stated)	10µM*	-5.6	1.9%	2.0
Cc1cccc([C@@H]2[C@@H]3C(=O)N(Cc4ccccc4)C(=O)[C@@H]3[C@]3(C)C(=O)N(c4cccc(Cl)c4)C(=O)N23)c1	?	-4.9	4.1%	-59.6*
COc1ccccc1NS(=O)(=O)c1cccc(C(=O)NCC(c2ccccc2OC)N2CCCC2)c1 (configuration not stated)	?	-19.9	5.3%	-14.2
COc1ccc(CNC(=O)C2=C(C)C(=O)OC23CCN(C(C)=O)CC3)cc1	15.6%	-7.0	nt	nt
NS(=O)(=O)c1ccc(NC(=O)Nc2ccc(S(N)(=O)=O)cc2)cc1	-0.3%	-10.6	0.3%	6.3
COc1cccc(C(C)N(C)Cc2nc(COc3ccccc3)no2)c1 (configuration not stated)	10µM*	-0.3	9.7%	-10.4
Cc1ccc2onc(CNC(=O)N(C)Cc3ccccc3)c2c1	10.0%	6.6	nt	nt
C=CCc1ccc(OCCCCN2CCC(C)CC2)c(OC)c1	?	-18.7	0.4%	-58.6*
CCCCCCCCCCCCN1[C@@H](CC(=O)O)c2cc(F)ccc2S1(=O)=O	-18.0%	40.4*	7.8%	1.3
CCc1ccccc1NC(=O)Nc1cc(C(=O)NCc2ccccc2OC)ccc1N1CCCC1	14.3%	-4.5	nt	nt
Cc1cc(F)ccc1-c1cc(C(=O)NCc2ccc(C(F)(F)F)cc2)[nH]n1	?	-16.0	-3.2%	?
CN1CCN(C2CN(Cc3cn(Cc4cccc(C(F)(F)F)c4)nn3)S(=O)(=O)C2)CC1 (configuration not stated)	27.6%	-2.2	4.8%	-50.9*
CN1CCCN(C(=O)c2cc(-c3cccc4ccccc34)nc3ccccc23)CC1	7.94µM*	-0.7	16.1%	29.6
Cc1cccc(C)c1-n1nnnc1C(c1ccccc1OC(F)(F)F)N1CCN(C/C=C/c2ccccc2)CC1 (configuration not stated)	?	-8.2	-2.4%	-95.4*
CC(C)C[C@H](NC(=O)c1[nH]cnc1C(=O)N[C@@H](Cc1ccccc1)C(=O)OC(C)(C)C)C(=O)OC(C)(C)C	10µM*	-33.6	1.8%	?
COc1cc(Br)cc(/C=C/c2ccc3cccc(O)c3n2)c1OC	37.7%	11.9	-1.3%	18.8
Cc1cc(C)n(CCNC(=O)c2cc(COc3c(F)cccc3F)on2)n1	5.6%	3.7	6.9%	-25.3
O=C(CCC(=O)N1CCSc2ccccc21)Nc1ccc(Cl)cc1	?	-37.4	nt	nt
CCCCn1nnnc1C(c1cc2ccccc2o1)N1CCN(C/C=C/c2ccccc2)CC1 (configuration not stated)	?	-5.5	-0.5%	-72.1*
CC(C)NC(=O)c1ccc(-n2nc(C(F)(F)F)c3c2CCCC3)cc1	15.3%	1.5	-5.8%	2.9
CC1(C)C[C@H](O)[C@]2(CO)[C@H](O)C[C@]3(C)C(=CCC4[C@@]5(C)CC[C@H](O)C(C)(C)C5CC[C@]43C)[C@@H]2C1 (some centres not stated)	-18.2%	-7.4	-0.1%	-84.4*
COc1cccc(OC)c1OCC(O)CN1CCN(c2ccccc2)CC1 (configuration not stated)	-14.1%	0.6	9.6%	-9.0
CC(CNCCCn1ccc(NC(=O)OCc2ccccc2)nc1=O)c1ccccc1 (configuration not stated)	16.8%	-68.8	-1.8%	-51.1*
Cc1ccc(-c2noc(-c3cccnc3NCc3ccc(Cl)cc3)n2)cc1	4.1%	2.7	nt	nt
Cc1ccc(-n2c(-c3nn(C)c(C)c3Cl)n[nH]c2=S)cc1	4.1%	-3.3	-5.6%	-57.1*
Cc1cccc(C(=O)NC2CC3CCC(C2)N3C)c1 (configuration not stated)	2.6%	-1.4	-11.2%	4.7
Cc1oc2cc3oc(=O)c(CC(=O)NCc4ccccc4)c(C)c3cc2c1C	5.6%	13.5	nt	nt
Cc1c(CN2CCC(CO)(CCOc3ccccc3)CC2)[nH]c2c(Cl)cccc12	4.47µM*	-11.1	9.6%	?
CC(NCC(=O)Nc1cc(S(=O)(=O)N2CCOCC2)ccc1Cl)c1ccc(Cl)cc1Cl (configuration not stated)	5.62µM*	2.2	0.3%	23.7

From PubChem
